Entries with a potency or affinity are not part of this list. Inconclusive results are not listed. Calls of active or inactive are those of the source.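 Rule for the calls: active = signal loss from cell killing with fitted potency at or below twice the top valid dose; inconclusive = flat drop of 30 to 70%, or unreliable curve fit; inactive = opposite direction, flat within 30%, or weaker potency.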

The nature of the experiment: A549 cell cytotoxicity, dose response, cytotoxicity control, cherry-picks, 26 µM top dose (AID 1053119). The note with it: A549 viability, CellTiter-Glo ATP luminescence, 72 h; series mostly up to 26 µM.
As to `Cc1cc(C)n2ncc(C(=O)NCc3ccc(Cl)cc3)c2n1`, the molecule was classed as inactive.
For the molecule `C[C@@H]1CN([C@H](C)CO)C(=O)c2cc(-c3ccccc3)cnc2O[C@@H]1CN(C)C(=O)c1cccc(F)c1`, the result was inactive.
`CN1c2ccc(-c3ccccc3)cc2[C@@H]2[C@@H](CCN2C(=O)CN2CCOCC2)[C@H]1CO`: the call was inactive.
`C=CCC[C@H](Cc1ccc(F)cc1)C(=O)OC[C@H](Cc1c[nH]c2ccccc12)NC(=O)[C@@H](CC=C)CC(=O)N[C@@H](CO)Cc1ccccc1`: the call was inactive.
The result for `CN(C)c1ccc(-c2ccnc3c2CC(C)(C(=O)NCC2CC2)O3)cc1` (configuration not stated) reads “inactive”; that for `COc1ccc(CN(C2CCCC2)S(=O)(=O)c2ccc(-n3cnnn3)cc2)cc1OC`, “inactive”.
The result for `CO[C@H]1CN(C)C(=O)c2cc(NC(=O)Nc3ccc(Cl)c(Cl)c3)ccc2OC[C@H](C)NC[C@H]1C` reads “inactive”.
As for `COc1cccc(-c2ccc3c(c2)[C@H]2[C@H](CCN2S(=O)(=O)c2cccc(OC)c2)[C@@H](CO)N3)c1`, the molecule was called inactive.
With `C[C@@H]1CN([C@H](C)CO)C(=O)c2cc(-c3ccccc3)cnc2O[C@H]1CN(C)C(=O)c1cccc(F)c1`, the outcome was inactive.
In the case of `CCOc1ccccc1NC(=O)c1c(NC(=O)CCC(=O)O)sc2c1CCCCC2`, the molecule was called inactive.
`COc1cccc(-c2ccc3c(c2)[C@@H]2[C@@H](CCN2S(=O)(=O)c2cccc(OC)c2)[C@H](CO)N3)c1`: the call was inactive.
Consider `O=S(=O)(c1cccc(F)c1)N1CC[C@@H]2[C@H]1c1cc(-c3cccc(F)c3)ccc1N[C@@H]2CO`, for which the call was inactive.
`COCC(=O)Nc1ccc2c(c1)C(=O)N(C)[C@@H]1CC[C@H](CC(=O)NCc3ccccc3Cl)O[C@@H]1CO2`: the call was inactive.
As for `C[C@@H]1CN([C@@H](C)CO)C(=O)c2cc(NC(=O)CCCN(C)C)ccc2O[C@@H]1CN(C)Cc1ccc(-c2ccccc2)cc1`, the outcome was inactive.
On to `C[C@@H](O)C#Cc1ccc2c(c1)O[C@@H](CN(C)C)[C@@H](C)CN([C@@H](C)CO)S2(=O)=O`, for which the molecule was classed as inactive.
As for `C[C@H]1CN([C@@H](C)CO)C(=O)c2cc(-c3ccccc3)cnc2O[C@H]1CN(C)Cc1ccccc1`, the outcome was inactive.
In the case of `N#Cc1ccc(-c2ccc3c(c2)[C@@H]2[C@@H](CCN2S(=O)(=O)c2cccc(F)c2)[C@@H](CO)N3)cc1` it was “inactive”.
As to `O=C(Nc1cc(Sc2nc3ccccc3s2)cc([N+](=O)[O-])c1)c1ccccc1F`, the molecule was classed as inactive.
For `Cc1ccc(CS(=O)Cc2ccc(C(=O)NC3CCCC(C)C3C)o2)cc1` (configuration not stated), the result was inactive.
Turning to `O=C(OCC(O)C(O)COC(=O)c1ccccc1)c1ccccc1` (configuration not stated), the molecule was called inactive.
For `COc1ccc([N+](=O)[O-])cc1NS(=O)(=O)c1ccc(C(=O)N2CCCC2)cc1`, the molecule was classed as inactive.
Turning to `C[C@H](O)C#Cc1ccc2c(c1)O[C@H](CN(C)C)[C@H](C)CN([C@H](C)CO)S2(=O)=O`, the molecule was called inactive.
With `CO[C@@H]1CN(C)C(=O)c2ccc(NC(=O)c3ccc(-c4ccccc4)cc3)cc2OC[C@@H](C)NC[C@@H]1C`, the molecule was called inactive.
Take `C[C@H](CO)N1C[C@H](C)[C@@H](CN(C)Cc2ccccc2)Oc2ncc(-c3ccccc3)cc2C1=O`: the outcome was inactive.
For `COCC(=O)Nc1ccc2c(c1)C(=O)N(C)[C@@H]1CC[C@@H](CC(=O)NCc3ccccc3Cl)O[C@H]1CO2`, the result was inactive.
In the case of `O=C(NCCS(=O)(=O)N1CCN(c2ccc(F)cc2)CC1)c1ccc(Br)o1` it was “inactive”; in that of `C[C@H]1CN([C@@H](C)CO)C(=O)c2cc(NC(=O)CCCN(C)C)ccc2O[C@H]1CN(C)Cc1ccc(-c2ccccc2)cc1`, “inactive”.
Turning to `CO[C@@H]1CN(C)C(=O)c2cc(NC(=O)Nc3ccc(Cl)c(Cl)c3)ccc2OC[C@H](C)NC[C@H]1C`, the call was inactive.
Consider `O=C(Nc1ccccc1F)N1C[C@@H]2[C@H](c3ccccc31)[C@H](CO)N2C(=O)C1CCOCC1`, for which the molecule was classed as inactive.
In the case of `COCC(=O)Nc1ccc2c(c1)C(=O)N(C)[C@H]1CC[C@@H](CC(=O)NCc3ccccc3Cl)O[C@H]1CO2` it was “inactive”; in that of `CSc1ccccc1C(=O)C1CCCN(C(=O)CCc2cccnc2)C1` (configuration not stated), “inactive”.
The result for `CO[C@H]1CN(C)C(=O)c2cc(NC(=O)Nc3ccc(Cl)c(Cl)c3)ccc2OC[C@@H](C)NC[C@H]1C` reads “inactive”; that for `CCOC(=O)C1=C(C)Nc2nc3ccccc3n2C1c1ccncc1` (configuration not stated), “inactive”; that for `C[C@H]1CN([C@@H](C)CO)C(=O)c2cc(NC(=O)CCCN(C)C)ccc2O[C@@H]1CN(C)Cc1ccc(-c2ccccc2)cc1`, “inactive”.
For the molecule `CN1c2ccc(-c3ccccc3)cc2[C@H]2[C@H](CCN2C(=O)CN2CCOCC2)[C@@H]1CO`, the outcome was inactive.
Regarding `O=C(Nc1ccccc1F)N1C[C@H]2[C@@H](c3ccccc31)[C@@H](CO)N2C(=O)C1CC1`, the outcome was inactive.
In the case of `N#Cc1ccc(-c2ccc3c(c2)[C@@H]2[C@@H](CCN2S(=O)(=O)c2ccccc2F)[C@H](CO)N3)cc1` it was “inactive”.

Source of the values: PubChem BioAssay AID1053119 (Broad Institute, 2014).
